# Assay results reported in PubChem BioAssay (Tox21).
# Results filed as inconclusive are left out. Calls of active or inactive are those of the source. The call rests on the fitted dose curve.
# Target: Peroxisome proliferator-activated receptor delta (Homo sapiens) (UniProt Q03181)
# Assay: qHTS assay to identify small molecule agonists of the peroxisome proliferator-activated receptor delta (PPARd) signaling pathway (AID 743212)
# Conditions: HEK293H PPARd-UAS-bla, beta-lactamase FRET ratio, 17 h; series mostly up to 62.6 µM
# Description: U.S. Tox21 Program National Center for Advancing Translational Sciences [NCATS] NIH Chemical Genomics Center [NCGC] U.S. Environmental Protection Agency [EPA] National Institutes of Environmental Health Sciences [NIEHS] National Toxicology Program [NTP] U.S. Food and Drug Administration [FDA] Tox21 Assay Overview: The peroxisome proliferator-activated receptors (PPARs) are lipid-activated transcription factors of the nuclear receptor superfamily with three distinct subtypes namely PPAR alpha, PPAR delta (PPARd) and PPAR gamma. All these subtypes heterodimerizes with Retinoid X receptor (RXR) and have different physiological functions. […] To identify the compounds that activate PPAR-delta signaling, GeneBLAzer PPAR delta UAS-bla HEK293H cell line (Invitrogen, Carlsbad, CA, USA) containing a beta-lactamase reporter gene under the control of an Upstream Activator Sequence (UAS) was used to screen the Tox21 compound library.
# Tox21 Assay Protocol Summary: PPARd-bla cells were dispensed at 3000 cells/6uL/well in 1536-well black wall/clear bottom plates using a Multidrop Combi (Thermo Fisher Scientific, Waltham, MA) dispenser. After the assay plates were incubated at 37 C and 5% CO2 for 5 h, 23 nL of compounds dissolved in DMSO, positive controls or DMSO only was transferred to the assay plate by a Pintool station (Kalypsys, San Diego, CA). The assay plates were incubated at 37C for 17 h. After 1 uL of LiveBLAzerTM B/G FRET substrate was added using a Bioraptr Flying Reagent Dispenser (FRD) workstation (Beckman Coulter, Indianapolis, IN, USA), the plates were incubated at room temperature for 2 h, and fluorescence intensity was measured by an Envision plate reader (PerkinElmer, Shelton, CT).
# Peroxisome proliferator-activated receptor delta (Homo sapiens), sequence (Q03181 whole entry, looked up): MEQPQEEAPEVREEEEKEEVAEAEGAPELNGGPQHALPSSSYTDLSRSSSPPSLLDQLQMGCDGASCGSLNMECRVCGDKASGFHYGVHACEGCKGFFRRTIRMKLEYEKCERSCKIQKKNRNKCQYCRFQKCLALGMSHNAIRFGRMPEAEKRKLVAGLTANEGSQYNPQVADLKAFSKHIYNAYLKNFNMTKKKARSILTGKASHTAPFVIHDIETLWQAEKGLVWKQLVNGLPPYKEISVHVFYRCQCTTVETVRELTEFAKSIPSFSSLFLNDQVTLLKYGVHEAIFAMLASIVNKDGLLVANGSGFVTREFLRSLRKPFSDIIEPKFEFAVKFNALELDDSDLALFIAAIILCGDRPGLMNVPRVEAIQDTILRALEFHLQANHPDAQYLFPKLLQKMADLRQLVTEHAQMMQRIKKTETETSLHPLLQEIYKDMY
row,SMILES,outcome
1,CC(C)O,inactive
2,C[C@]12CCC(=O)C=C1CC[C@@H]1[C@@H]2CC[C@@]2(C)[C@H]1CC[C@]2(O)C(=O)CO,inactive
3,CO[Si](C)(C)OC,inactive
4,CCOC(=O)COc1ccc2c(c1)CC(NCC(O)c1cccc(Cl)c1)CC2 (stereo not given),inactive
5,CCC(=O)O[C@]1(C(=O)SCF)[C@H](C)C[C@H]2[C@@H]3C[C@H](F)C4=CC(=O)C=C[C@]4(C)[C@@]3(F)[C@@H](O)C[C@@]21C,inactive
6,Oc1ccccc1C=NCc1ccccc1,inactive
7,CC(Oc1c(Cl)cccc1Cl)C1=NCCN1 (stereo not given),inactive
8,C=CC(C)(O)CC/C=C(\C)CCC=C(C)C (stereo not given),inactive
9,OCCN1CCN(CCO)CC1,inactive
10,CCOc1ccc(OCC)c(Cl)c1,inactive
11,CCCCNc1ccc(C(=O)OCCN(CC)CC)cc1,inactive
12,CC(C)C1=CC2=CC[C@@H]3[C@](C)(CCC[C@@]3(C)C(=O)O)[C@H]2CC1,inactive
13,C[C@]12C(=O)OC(=O)[C@H]1[C@H]1C=C[C@@H]2C1,inactive
14,N#Cc1ccc(C(c2ccc(C#N)cc2)n2cncn2)cc1,inactive
15,CC1(C)C(=O)N(Cl)C(=O)N1Br,inactive
16,CCOC(=O)NCCC[Si](OCC)(OCC)OCC,inactive
17,COc1nc(C)nc(NC(=O)NS(=O)(=O)c2ccccc2OCCCl)n1,inactive
18,CC1=C(O)C(=O)OC1C (stereo not given),inactive
19,CC(=O)Nc1ccc(C)c(Cl)c1,inactive
20,CN1CCN(c2c(F)cc3c(=O)c(C(=O)O)cn4c3c2SCC4)CC1,inactive

row,SMILES,outcome
1,CCOc1ccc(NS(=O)(=O)c2ccc(N)cc2)nn1,inactive
2,O=c1[nH]cnc2c1ncn2[C@@H]1O[C@H](CO)[C@@H](O)[C@H]1O,inactive
3,CCCCCCCCCC#N,inactive
4,CC(C)=CCCC(C)CCOC=O (stereo not given),inactive
5,Cc1nc(-c2ccccn2)ncc1C(=O)Nn1cc(C)c2cc(F)ccc21,inactive
6,C/C(=N\O)[C@@H](C)NCC(C)(C)CN[C@H](C)/C(C)=N/O,inactive
7,O=C(CCCl)NCc1ccccc1,inactive
8,CCCCNCCCC,inactive
9,Cc1cc(S(=O)(=O)O)c(N)cc1Cl,inactive
10,CC/C=C\CCOC(=O)CCCCC,inactive
11,CC(C)(CO)[C@@H](O)C(=O)NCCC(=O)O,inactive
12,O=C(O)[C@@H](O)[C@H](O)[C@H](O)[C@@H](O)C(=O)O,inactive
13,C=CCCC=C,inactive
14,O=C(O)CN(CCN(CC(=O)O)CC(=O)O)CCN(CC(=O)O)CC(=O)O,inactive
15,CCOC(=O)C1CC(=O)C(=C(O)C2CC2)C(=O)C1 (stereo not given),inactive
16,CCC(=O)Nc1ccc(O)cc1,inactive
17,CCN1CC(CCN2CCOCC2)C(c2ccccc2)(c2ccccc2)C1=O (stereo not given),inactive
18,COC(=O)C(C)O (stereo not given),inactive
19,O=c1[nH]c(=O)n([C@H]2C[C@H](O)[C@@H](CO)O2)cc1C(F)(F)F,inactive
20,CC(C)(C)c1cccc(O)c1,inactive
